# Measurements taken from ChEMBL document CHEMBL3988442, “University of Dundee, Small-Polar-MMV Screening Library” (2021).
# The campaign covered roughly 48,000 compounds. About 13,000 (27%) showed an effect of 50% or more. Some of the results follow.
# Test system: Wolbachia pipientis
# Experiment: Anti-Wolbachia Cell-Based Screen
# Assay type: functional
# Parameters: scale not given: in the data most compounds retested in dose-response had high values
# Details: 5 µM
row,SMILES,Percent Effect [%]
1,O=S1(=O)CCC(S(=O)(=O)c2cccc(S(=O)(=O)N3CCCCCC3)c2)C1 (stereo not drawn),99.56
2,CN1CC(=O)N(c2ccccc2)CC12CCN(S(C)(=O)=O)C2.O=C(O)C(F)(F)F (stereo not drawn),10.77
3,Cc1ncc2c(n1)CN(Cc1cccc3c1OCCO3)CC2,-20.45
4,Cc1cc(C)n(-c2cncc(NCCNC(=O)CC3CCCC3)n2)n1,5.332
5,CN(C)c1ncc(-c2ccncc2)c(CCNC(=O)C2CC2)n1,144.3
6,Cc1cnc(N2CCCC(c3ccccc3)C2)nc1-c1ccnn1C (stereo not drawn),-17.82
7,CN(CC(=O)NS(=O)(=O)c1ccc(F)cc1)Cc1ccccc1,-17.38
8,OC1(CNC2CCN(c3ccccn3)CC2)CCc2ccccc21 (stereo not drawn),6.779
9,CCc1nc2c(NCC3COc4ccccc4C3)ncnc2o1 (stereo not drawn),-41.62
10,Fc1ccc(CN2CCCC(Cn3cncn3)C2)c2ncccc12 (stereo not drawn),0.09463
11,CNC(=O)CCc1cc(C2CCN(c3cnccn3)CC2)nc(C)n1,127.7
12,Cc1cn2c(=O)c(-c3ccnc(N[C@@H](C)CO)n3)cnc2s1,99.21
13,CCOc1ncccc1NC(=O)NC1CCN(C(C)=O)CC1,106.2
14,CC(C)NC(=O)N1CCC2(CC(C(=O)NCc3cccnc3)=NO2)C1 (stereo not drawn),-3.064
15,O=C1[C@H]2CC[C@H](CN(C3CCOCC3)C2)N1Cc1cscn1,-44.85
16,c1cc2c(cc1-c1noc3c1CN(C1CCSC1)CC3)OCO2 (stereo not drawn),2.821
17,CCOc1ccc(CN2C(=O)CC(CC)(CC)C2=O)nc1,8.891
18,CN1CCCN(C(=O)c2cnc(C(C)(C)C)nc2O)CC1,-12.59
19,CN1CCC(n2nc(Cc3cccc(Cl)c3)nc2Cn2ccnc2)CC1,-3.422
20,CCCC(=O)N1CCN(Cc2cc(-c3ccncc3)nn2C)CC1,103.8
21,c1cc(-c2nnn3c2COC(CNCC2CCOCC2)C3)ccn1 (stereo not drawn),-54.53
22,CCc1ncnc2c1CCN(Cc1ccc(OC)cc1)CC2.O=C(O)C(F)(F)F,-14.19

row,SMILES,Percent Effect [%]
1,CN(C)C(=O)N1CCC2(CC1)NC(=O)c1ccccc12.Cl,-7.31
2,COC(=O)C(C)(C)NC(=O)C1CC(=O)N(C2CC2)C1 (stereo not drawn),103.7
3,O=C(O)c1cccc(CC2CCN(c3ncc(F)cn3)CC2)c1,5.737
4,CN(Cc1ccoc1)C(=O)C1(Oc2ccc(Cl)cc2)CCNCC1,7.031
5,Cc1nc(C2CCCN2CC(=O)Nc2c(C)nn(C)c2C)no1 (stereo not drawn),-17.15
6,CCc1nc(C2CCCN(c3nccc(C)n3)C2)no1 (stereo not drawn),-0.3429
7,N#Cc1cccc(NC2CC(=O)N(CCc3ccc(F)cc3)C2)n1 (stereo not drawn),1.885
8,Cc1nc(CCN)cc(N2CCC(O)(c3ccccc3)C2)n1 (stereo not drawn),-17.84
9,COC(C(=O)N1CCCN(Cc2cscn2)CC1)c1ccccc1 (stereo not drawn),-16.29
10,O=C(c1ccc2c(c1)OCO2)N1CCCSCC1CN1CCCC1 (stereo not drawn),1.32
11,Cc1ccnn1CCN1CCCC2(CCC(=O)N(C3CCCC3)C2)C1 (stereo not drawn),107.9
12,CCN1CCN(C2CCN(C(C(N)=O)c3ccccc3)CC2)C1=O (stereo not drawn),-3.87
13,COc1ccc(CN(C)C(=O)CCC(=O)c2cccs2)c(OC)c1OC,-8.068
14,CC(O)c1cccc(N2CCC3(CC2)Nc2ccccc2NC3=O)n1 (stereo not drawn),0.04909
15,O=C(CN1CCN(c2ccc3nncn3n2)CC1)NC1CCCC1,0.9347
16,Cc1ccc(-n2nnnc2C2(NCc3ccco3)CCCC2)cc1,2.087
17,COCCN(C)C[C@@H]1CN(Cc2ccnc3ccccc23)C[C@@H]1CO,90.52
18,O=C1NC(c2ccccc2)=N[C@@]12CC[C@@H]1CN(S(=O)(=O)C3CC3)C[C@@H]12,2.973
19,C[C@H](NS(C)(=O)=O)C(=O)NCc1cc(-c2ccco2)n[nH]1,75.56
20,CSc1ccc(C(=O)N2CC(=O)N(Cc3cccs3)CC(O)C2)cc1 (stereo not drawn),110.9
21,CN(CCSc1ccccc1)C(=O)C(c1cccnc1)N1CCOCC1 (stereo not drawn),0.338
22,N#CCCCn1cnc2c(F)cc(Br)cc2c1=O,100.3

row,SMILES,Percent Effect [%]
1,O=C(NCc1cccc(N2CC=CC2)c1)NCC(F)(F)F,2.139
2,NC(=O)Cn1ccc(NC(=O)C2(c3cccc(F)c3)CCC2)n1,-8.022
3,Nc1cc(-c2c[nH]nc2C2CCCCN2C(=O)C2CCCC2)ccn1 (stereo not drawn),118.9
4,Cc1cc(C2CCCN(C(=O)COc3cccc(F)c3)C2)n[nH]1 (stereo not drawn),-5.532
5,CNS(=O)(=O)CC(=O)N(C1CCCC1)C1CC1,-5.548
6,COc1cccc(-c2nc(CNCCc3cccnc3)cs2)c1,20
7,O=C(O)C(F)(F)F.c1csc(CN2CCc3ncnc(C4CCOC4)c3CC2)n1 (stereo not drawn),8.568
8,CCn1cc(CN2CCCN(C(=O)CCc3cnn(C)c3)CC2)cn1,103.4
9,CCC(CC)C(=O)NCCC(=O)N1CCN(c2ccccn2)CC1,117
10,COc1cc(C)ccc1OCc1nc(C(=O)N2CCCNC(=O)C2)co1,5.427
11,CCn1nc(C)c(C(=O)N2C[C@@H](CN(C)CCOC)[C@@H](CO)C2)c1C,114
12,CCC(Nc1nnnn1-c1ccccc1)C(=O)Nc1nc(C)cs1 (stereo not drawn),23.33
13,Cc1ccsc1C(=O)N1CCC(O)(CN2CCc3ccccc3C2)C1 (stereo not drawn),107.5
14,CNc1nc(CNC(=O)Nc2cccc(-c3nnco3)c2)cs1,-5.762
15,COCC1CCN(CCOc2ccc(C#N)cc2OC)CC1,-11.6
16,CCN(CC)S(=O)(=O)N1CCc2nc(C3CCNCC3)ncc2C1.Cl,116.7
17,Cc1ccc(C(=O)N2CC[C@@H]3[C@H]2CCC(=O)N3CC2CC2)o1,4.088
18,CCCc1nc(C)cc(N2CCC3(CCC(=O)N(CC4CC4)C3)CC2)n1,5.96
19,CC(C)c1nc(C2CCCN2CCOCC2CC2)no1 (stereo not drawn),114
20,CC(NC(N)=O)C(=O)N(C)CCCc1cc(-c2ccccc2)no1 (stereo not drawn),-0.2623
21,CC1CCCN(C(=O)c2cccc(CS(C)(=O)=O)c2)C1 (stereo not drawn),-2.941
22,CCSc1nsc(NC(=O)COc2ccc3c(c2)OCO3)n1,106.2

row,SMILES,Percent Effect [%]
1,CC(C)c1noc(CCC(=O)Nc2cc(F)ccc2F)n1,6.757
2,CC(C)CN1CCc2[nH]cnc2C12CCN(C(=O)c1cc[nH]n1)CC2,-17.95
3,CCS(=O)(=O)N1Cc2nnn(C)c2C(COCCN(C)C)C1.O=C(O)C(F)(F)F (stereo not drawn),7.645
4,COc1cccc(CNCCc2cccc(C(N)=O)c2)c1,-2.153
5,COCCN1CCC2(CC1)CC(c1cccnc1)CO2.O=C(O)C(F)(F)F (stereo not drawn),117.3
6,Cc1ccc(C(=O)NCCS(=O)(=O)Cc2ccccc2)c(=O)[nH]1,-6.765
7,CC(CC(=O)O)CC(=O)Nc1sc2c(c1C(N)=O)CCc1ccccc1-2 (stereo not drawn),127.8
8,CS(=O)(=O)N1CCN(C(=O)CN2CCCc3c(F)cc(F)cc32)CC1,12.08
9,N#Cc1cn(CCCN2CCc3ccccc32)c(=O)[nH]c1=O,7.257
10,CCc1cc2cc(OC)c(OC)cc2nc1SCCN1CCCCC1.Cl,130.7
11,Cc1[nH]ccc1C(=O)N(Cc1ccc(O)cc1)CC1CC1,16.53
12,CNC(=O)[C@@]12CCO[C@@H]1CCN(S(=O)(=O)c1cccc(F)c1)C2,-9.413
13,Cc1ccccc1CN1CC[C@@]2(O)CCN(C(=O)C3CCC3)C[C@H]2C1,-8.444
14,CCc1cc(N2CCC(F)(F)CC2)n2nc(C)c(C)c2n1,-3.857
15,COc1ccc(CN(C)C(=O)CCc2c(C)nc(C)[nH]c2=O)cc1OC,10.21
16,COCCNc1nc2c(c(NCc3cnc(C)cn3)n1)CCNCC2,-9.122
17,COc1cc2c(nn1)CCN(Cc1ncc(C(C)(C)C)o1)C2,5.733
18,CC(C)N1CCCn2c(nc(CNC(=O)c3nccn3C)cc2=O)C1.O=C(O)C(F)(F)F.O=C(O)C(F)(F)F,-1.312
19,O=C(O)C(F)(F)F.O=S(=O)(C1CC1)N1CCc2onc(COc3ccccn3)c2C1,-9.105
20,O=C(NCc1ccccn1)[C@@]12CCO[C@@H]1CCN(Cc1ccccn1)C2.O=C(O)C(F)(F)F.O=C(O)C(F)(F)F.O=C(O)C(F)(F)F,100.7
21,COc1ccc(CN2CCC3(CC2)CN(c2ccccn2)CCO3)cc1.O=C(O)C(F)(F)F.O=C(O)C(F)(F)F,-0.9926
22,Cc1c(-c2ccncc2)n[nH]c1NC(=O)CCOC(C)C,-12.27

row,SMILES,Percent Effect [%]
1,Cc1ccc(-c2cn[nH]c2C2CCCN(c3ncccn3)C2)cc1 (stereo not drawn),-14.2
2,Cc1nc(Nc2nccs2)cc(C2CN(C(C)C)C2)n1,64.11
3,CC(=O)N[C@H]1CCN(C(=O)c2cc(Cn3cnc4ccccc43)[nH]n2)C1,-30.35
4,CCC(C(=O)NCc1csc(N2CCOCC2)n1)n1cccn1 (stereo not drawn),4.05
5,CS(=O)(=O)N1CC2(CCN(C3COC3)C2)Cc2ccccc21 (stereo not drawn),109.7
6,Cc1nc(CNC(=O)CC2C(=O)NCCN2Cc2ccccc2C)n[nH]1 (stereo not drawn),4.07
7,COCCN1Cc2ccnn2CC(COCc2cccnc2)C1 (stereo not drawn),-11.51
8,Cn1nccc1C(=O)N1CCOC(Cc2cccc(C(F)(F)F)c2)C1 (stereo not drawn),-3.764
9,Cc1nc(CN2CCN(c3nc4c(s3)c(C)nn4C)CC2)cs1,119.2
10,Cc1cccnc1NC(=O)CSc1ccc2c(c1)OCCO2,-1.464
11,CS(=O)(=O)N1CC[C@H]2O[C@H](C(=O)NCc3cccnc3)CC[C@H]21,-7.533
12,CCOCC(O)CN1CCN(C(=O)c2cc(F)ccc2C)CC1 (stereo not drawn),-5.879
13,Cc1cc(=O)[nH]c(NCCNC(=O)c2ccccc2N2CCCC2)n1,13.63
14,CC(C)CN(C(=O)COc1ccc(C(N)=O)cc1)C1CCN(C)CC1,-11.28
15,Cc1noc(C)c1C(=O)NCCN1CCOCC1,15.76
16,COc1ccccc1N1CCN(C(=O)CCn2nnnc2C)CC1(C)C,3.802
17,O=C(NC1CCCC1)O[C@H]1COCCN(c2nc3ccccc3o2)C1,-4.12
18,COC(=O)c1ccc(NC(=O)CCc2ccncc2)c(C)c1,-3.514
19,CNC(=O)N1CCC2(COCc3c(C)nc(NCc4ccco4)nc32)C1 (stereo not drawn),-16.5
20,CC(C)NC(=O)CNC(=O)C12CCC(=O)N1c1cc(Cl)ccc1S2 (stereo not drawn),-9.931
